Source: publication PMC7862700, “An all-to-all approach to the identification of sequence-specific readers for epigenetic DNA modifications on cytosine”

Legend:
Experiment in all cases: DAPPL (digital affinity profiling via proximity ligation, sequencing); 10 mM Tris-HCl pH 7.5, 50 mM NaCl, 1 mM DTT, 4% glycerol, room temperature, 30 min; GST-TFs on glutathione beads, 16-mer random dsDNA library, 0.1% formaldehyde crosslink after washing; high values mean tight binding
FLI1 = target: T1, FLI1 (Homo sapiens, UniProt Q01543 1-452); conditions: protein: recombinant; tags: N-terminal GST; dsDNA, one strand shown
T1 sequence: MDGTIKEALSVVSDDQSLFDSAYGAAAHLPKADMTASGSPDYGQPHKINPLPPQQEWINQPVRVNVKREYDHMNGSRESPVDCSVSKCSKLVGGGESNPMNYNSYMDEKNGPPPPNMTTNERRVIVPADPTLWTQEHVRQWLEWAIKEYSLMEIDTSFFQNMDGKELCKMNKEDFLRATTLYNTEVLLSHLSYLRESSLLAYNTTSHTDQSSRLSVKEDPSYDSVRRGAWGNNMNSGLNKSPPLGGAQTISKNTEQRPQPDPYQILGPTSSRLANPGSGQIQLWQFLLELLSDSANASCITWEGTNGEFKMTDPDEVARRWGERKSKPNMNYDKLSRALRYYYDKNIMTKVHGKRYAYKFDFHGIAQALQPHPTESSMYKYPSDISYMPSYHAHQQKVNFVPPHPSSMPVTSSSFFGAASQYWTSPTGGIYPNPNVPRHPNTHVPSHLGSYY
In short: (§1)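 Yeast served to express human transcription factors as GST fusions, which were then captured on glutathione beads and labelled with DNA barcodes. Pooled with a tag-only sample, they were incubated with 200 nmole of a 16-mer random double-stranded DNA library for 30 min at room temperature in Tris/NaCl/DTT/glycerol buffer, washed, crosslinked with 0.1% formaldehyde, ligated by proximity, amplified by PCR and sequenced. Dividing each hexamer's read frequency for a factor by its frequency for the tag-only sample gives the binding signal.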

ELK1 = target: T2, ELK1 (Homo sapiens, UniProt P19419 1-428); conditions: protein: recombinant; tags: N-terminal GST; dsDNA, one strand shown
T2 sequence: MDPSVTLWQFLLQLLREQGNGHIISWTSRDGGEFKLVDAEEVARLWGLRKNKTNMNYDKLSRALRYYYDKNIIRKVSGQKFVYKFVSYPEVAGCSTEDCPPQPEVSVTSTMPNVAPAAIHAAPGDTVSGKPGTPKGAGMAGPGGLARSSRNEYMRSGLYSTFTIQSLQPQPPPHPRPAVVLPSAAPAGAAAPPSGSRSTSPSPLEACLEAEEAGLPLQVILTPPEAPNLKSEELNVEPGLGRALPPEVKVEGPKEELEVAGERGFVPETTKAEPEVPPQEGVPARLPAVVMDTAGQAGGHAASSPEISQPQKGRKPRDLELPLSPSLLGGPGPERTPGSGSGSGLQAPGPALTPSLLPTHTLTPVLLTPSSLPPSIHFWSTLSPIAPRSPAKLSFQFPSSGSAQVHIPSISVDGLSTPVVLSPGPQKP
In short: as §1

GABPA = target: T3, GABPA (Homo sapiens, UniProt Q06546 1-454); conditions: protein: recombinant; tags: N-terminal GST; dsDNA, one strand shown
T3 sequence: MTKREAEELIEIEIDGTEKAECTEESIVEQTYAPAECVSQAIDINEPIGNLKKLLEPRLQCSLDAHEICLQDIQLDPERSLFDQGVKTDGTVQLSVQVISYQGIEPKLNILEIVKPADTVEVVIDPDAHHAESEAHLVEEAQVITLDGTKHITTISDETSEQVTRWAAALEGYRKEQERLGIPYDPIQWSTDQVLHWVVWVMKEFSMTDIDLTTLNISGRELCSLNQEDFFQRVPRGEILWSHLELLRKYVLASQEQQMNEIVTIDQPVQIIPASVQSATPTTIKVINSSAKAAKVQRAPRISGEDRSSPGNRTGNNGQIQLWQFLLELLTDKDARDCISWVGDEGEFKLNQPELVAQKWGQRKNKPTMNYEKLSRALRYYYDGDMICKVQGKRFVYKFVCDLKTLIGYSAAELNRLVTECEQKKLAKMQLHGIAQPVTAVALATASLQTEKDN
In short: as §1

ERG = target: T4, ERG (Homo sapiens, UniProt P11308 1-479); conditions: protein: recombinant; tags: N-terminal GST; dsDNA, one strand shown
T4 sequence: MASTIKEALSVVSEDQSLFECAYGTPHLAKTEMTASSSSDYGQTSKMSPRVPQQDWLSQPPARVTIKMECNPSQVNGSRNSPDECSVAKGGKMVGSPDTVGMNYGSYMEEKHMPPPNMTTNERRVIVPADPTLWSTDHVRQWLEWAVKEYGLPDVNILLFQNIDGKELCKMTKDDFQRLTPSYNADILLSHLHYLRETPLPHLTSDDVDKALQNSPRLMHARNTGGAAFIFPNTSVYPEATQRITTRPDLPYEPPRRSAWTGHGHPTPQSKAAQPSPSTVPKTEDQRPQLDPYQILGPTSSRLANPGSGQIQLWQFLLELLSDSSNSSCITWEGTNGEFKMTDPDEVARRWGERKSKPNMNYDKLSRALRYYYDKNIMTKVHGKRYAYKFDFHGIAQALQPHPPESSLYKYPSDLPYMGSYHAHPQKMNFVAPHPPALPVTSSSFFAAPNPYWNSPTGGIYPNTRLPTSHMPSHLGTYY
In short: as §1

ELF1 = ELF1 (Homo sapiens, UniProt P32519 1-619); conditions: protein: recombinant; tags: N-terminal GST; dsDNA, one strand shown
In short: as §1

EHF = target: T5, EHF (Homo sapiens, UniProt Q9NZC4 1-300); conditions: protein: recombinant; tags: N-terminal GST; dsDNA, one strand shown
T5 sequence: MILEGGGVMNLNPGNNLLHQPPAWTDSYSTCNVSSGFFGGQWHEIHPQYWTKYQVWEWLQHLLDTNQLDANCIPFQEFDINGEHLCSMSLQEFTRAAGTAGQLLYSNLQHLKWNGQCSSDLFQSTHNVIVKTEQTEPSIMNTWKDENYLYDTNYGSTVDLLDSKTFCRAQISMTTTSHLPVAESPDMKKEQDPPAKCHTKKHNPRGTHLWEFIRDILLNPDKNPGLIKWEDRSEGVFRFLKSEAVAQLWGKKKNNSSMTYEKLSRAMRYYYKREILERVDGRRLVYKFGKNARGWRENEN
In short: as §1

SPI1 = SPI1 (Homo sapiens, UniProt P17947 1-270); conditions: protein: recombinant; tags: N-terminal GST; dsDNA, one strand shown
In short: as §1

SPIB = SPIB (Homo sapiens, UniProt Q01892 1-262); conditions: protein: recombinant; tags: N-terminal GST; dsDNA, one strand shown
In short: as §1

ELK3 = target: T6, ELK3 (Homo sapiens, UniProt P41970 1-407); conditions: protein: recombinant; tags: N-terminal GST; dsDNA, one strand shown
T6 sequence: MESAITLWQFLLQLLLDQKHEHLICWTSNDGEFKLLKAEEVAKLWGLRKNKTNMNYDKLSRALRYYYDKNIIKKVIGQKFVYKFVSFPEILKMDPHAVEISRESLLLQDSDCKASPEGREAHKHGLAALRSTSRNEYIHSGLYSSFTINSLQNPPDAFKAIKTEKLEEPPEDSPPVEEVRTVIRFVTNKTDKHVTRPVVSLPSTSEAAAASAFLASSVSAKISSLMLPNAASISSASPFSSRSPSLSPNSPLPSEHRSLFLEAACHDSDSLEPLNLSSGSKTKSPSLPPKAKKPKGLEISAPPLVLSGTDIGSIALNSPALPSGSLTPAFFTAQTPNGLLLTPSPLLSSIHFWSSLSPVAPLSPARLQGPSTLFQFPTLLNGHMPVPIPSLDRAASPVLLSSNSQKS
In short: as §1

FEV = target: T7, FEV (Homo sapiens, UniProt Q99581 1-238); conditions: protein: recombinant; tags: N-terminal GST; dsDNA, one strand shown
T7 sequence: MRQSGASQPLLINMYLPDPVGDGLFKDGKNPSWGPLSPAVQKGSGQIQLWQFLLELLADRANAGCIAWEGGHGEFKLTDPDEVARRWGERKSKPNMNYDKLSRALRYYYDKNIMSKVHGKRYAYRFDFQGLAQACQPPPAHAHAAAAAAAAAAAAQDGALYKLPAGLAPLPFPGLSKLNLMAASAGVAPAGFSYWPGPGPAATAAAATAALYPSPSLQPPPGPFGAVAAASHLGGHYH
In short: as §1

ETV5 = ETV5 (Homo sapiens, UniProt P41161 1-510); conditions: protein: recombinant; tags: N-terminal GST; dsDNA, one strand shown
In short: as §1

HSF1 = HSF1 (Homo sapiens, UniProt Q00613 1-529); conditions: protein: recombinant; tags: N-terminal GST; chain copies: 3; dsDNA, one strand shown
In short: as §1

SPIC = target: T8, SPIC (Homo sapiens, UniProt Q8N5J4 1-248); conditions: protein: recombinant; tags: N-terminal GST; dsDNA, one strand shown
T8 sequence: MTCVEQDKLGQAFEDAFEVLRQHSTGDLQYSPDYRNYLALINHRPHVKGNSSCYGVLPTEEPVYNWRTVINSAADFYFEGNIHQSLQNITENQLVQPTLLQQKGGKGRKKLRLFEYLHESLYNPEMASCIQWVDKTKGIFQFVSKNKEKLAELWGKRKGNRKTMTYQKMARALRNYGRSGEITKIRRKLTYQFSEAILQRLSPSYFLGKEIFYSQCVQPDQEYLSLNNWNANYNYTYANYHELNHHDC
In short: as §1

ELF4 = ELF4 (Homo sapiens, UniProt Q99607 1-663); conditions: protein: recombinant; tags: N-terminal GST; dsDNA, one strand shown
In short: as §1

ELK4 = target: T9, ELK4 (Homo sapiens, UniProt P28324-2 1-405); conditions: protein: recombinant; tags: N-terminal GST; dsDNA, one strand shown
T9 sequence: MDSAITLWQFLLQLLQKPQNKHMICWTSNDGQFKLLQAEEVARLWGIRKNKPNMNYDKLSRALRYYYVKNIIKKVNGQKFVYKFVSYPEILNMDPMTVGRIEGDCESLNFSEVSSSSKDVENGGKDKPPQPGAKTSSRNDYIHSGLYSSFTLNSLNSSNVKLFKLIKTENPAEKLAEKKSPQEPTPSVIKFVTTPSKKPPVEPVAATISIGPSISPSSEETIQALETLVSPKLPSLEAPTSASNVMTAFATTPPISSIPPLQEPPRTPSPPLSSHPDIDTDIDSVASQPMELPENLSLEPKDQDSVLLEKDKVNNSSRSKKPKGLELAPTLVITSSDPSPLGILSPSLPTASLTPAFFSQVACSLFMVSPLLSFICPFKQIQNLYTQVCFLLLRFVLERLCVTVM
In short: as §1

ETV2 = target: T10, ETV2 (Homo sapiens, UniProt O00321 1-342); conditions: protein: recombinant; tags: N-terminal GST; dsDNA, one strand shown
T10 sequence: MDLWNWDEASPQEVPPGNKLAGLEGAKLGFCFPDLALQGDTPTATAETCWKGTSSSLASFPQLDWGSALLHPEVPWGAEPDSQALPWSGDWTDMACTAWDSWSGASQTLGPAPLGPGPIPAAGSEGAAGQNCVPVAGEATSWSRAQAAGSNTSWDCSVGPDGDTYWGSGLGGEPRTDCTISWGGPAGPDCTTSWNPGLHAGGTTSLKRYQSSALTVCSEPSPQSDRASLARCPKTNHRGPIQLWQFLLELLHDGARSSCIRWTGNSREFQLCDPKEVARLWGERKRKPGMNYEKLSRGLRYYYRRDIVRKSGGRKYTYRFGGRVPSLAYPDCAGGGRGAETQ
In short: as §1

ELF3 = target: T11, ELF3 (Homo sapiens, UniProt P78545 1-371); conditions: protein: recombinant; tags: N-terminal GST; dsDNA, one strand shown
T11 sequence: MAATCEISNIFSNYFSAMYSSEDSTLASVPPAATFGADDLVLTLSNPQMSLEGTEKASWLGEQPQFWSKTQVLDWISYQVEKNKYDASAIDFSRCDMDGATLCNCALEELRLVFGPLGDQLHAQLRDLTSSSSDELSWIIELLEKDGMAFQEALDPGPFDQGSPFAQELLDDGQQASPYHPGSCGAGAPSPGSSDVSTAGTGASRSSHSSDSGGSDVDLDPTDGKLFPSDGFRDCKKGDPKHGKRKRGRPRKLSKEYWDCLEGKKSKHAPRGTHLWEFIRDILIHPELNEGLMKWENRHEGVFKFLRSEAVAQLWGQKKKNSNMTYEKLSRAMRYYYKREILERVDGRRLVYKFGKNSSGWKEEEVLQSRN
In short: as §1

CRX = CRX (Homo sapiens, UniProt O43186 1-299); conditions: protein: recombinant; tags: N-terminal GST; dsDNA, one strand shown
In short: as §1

ETV1 = ETV1 (Homo sapiens, UniProt P50549 1-477); conditions: protein: recombinant; tags: N-terminal GST; dsDNA, one strand shown
In short: as §1

Chain of ELF1 (P32519 whole entry): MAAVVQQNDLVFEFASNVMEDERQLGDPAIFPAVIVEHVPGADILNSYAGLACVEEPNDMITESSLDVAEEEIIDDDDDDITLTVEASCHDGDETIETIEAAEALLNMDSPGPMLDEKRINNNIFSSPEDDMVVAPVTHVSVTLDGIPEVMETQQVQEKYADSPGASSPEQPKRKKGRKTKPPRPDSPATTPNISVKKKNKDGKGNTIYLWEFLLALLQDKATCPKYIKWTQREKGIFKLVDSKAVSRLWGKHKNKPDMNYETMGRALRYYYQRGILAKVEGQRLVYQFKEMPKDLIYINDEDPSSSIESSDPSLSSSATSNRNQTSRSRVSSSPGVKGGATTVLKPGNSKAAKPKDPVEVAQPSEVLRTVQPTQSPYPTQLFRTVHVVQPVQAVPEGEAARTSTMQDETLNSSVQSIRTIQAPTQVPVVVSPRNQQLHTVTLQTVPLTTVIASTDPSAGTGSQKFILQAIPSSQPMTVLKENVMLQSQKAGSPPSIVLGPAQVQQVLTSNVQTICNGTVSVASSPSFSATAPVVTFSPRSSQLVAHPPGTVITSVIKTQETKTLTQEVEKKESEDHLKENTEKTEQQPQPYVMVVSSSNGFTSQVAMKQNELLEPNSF
Chain of ETV5 (P41161 whole entry): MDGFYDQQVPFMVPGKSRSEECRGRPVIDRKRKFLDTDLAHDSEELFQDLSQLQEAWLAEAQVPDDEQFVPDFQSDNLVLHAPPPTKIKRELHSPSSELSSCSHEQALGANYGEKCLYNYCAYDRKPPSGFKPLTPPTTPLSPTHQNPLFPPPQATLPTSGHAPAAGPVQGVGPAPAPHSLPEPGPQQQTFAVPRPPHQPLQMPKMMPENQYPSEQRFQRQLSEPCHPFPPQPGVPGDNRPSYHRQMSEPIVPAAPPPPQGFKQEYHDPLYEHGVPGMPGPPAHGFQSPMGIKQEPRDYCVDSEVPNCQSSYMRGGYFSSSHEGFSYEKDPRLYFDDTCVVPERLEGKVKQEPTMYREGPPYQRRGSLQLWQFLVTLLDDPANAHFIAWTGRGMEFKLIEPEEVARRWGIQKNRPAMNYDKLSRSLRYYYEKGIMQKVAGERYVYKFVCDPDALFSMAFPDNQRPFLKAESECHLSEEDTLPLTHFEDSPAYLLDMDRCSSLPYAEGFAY
Chain of SPIB (Q01892 whole entry): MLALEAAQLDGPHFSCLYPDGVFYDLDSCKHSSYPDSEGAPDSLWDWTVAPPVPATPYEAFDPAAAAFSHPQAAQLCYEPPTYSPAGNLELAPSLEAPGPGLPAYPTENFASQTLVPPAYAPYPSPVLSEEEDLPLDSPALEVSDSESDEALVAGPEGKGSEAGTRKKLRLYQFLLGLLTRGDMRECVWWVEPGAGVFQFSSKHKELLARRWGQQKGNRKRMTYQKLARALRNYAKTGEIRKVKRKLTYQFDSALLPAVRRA
Chain of HSF1 (Q00613 whole entry): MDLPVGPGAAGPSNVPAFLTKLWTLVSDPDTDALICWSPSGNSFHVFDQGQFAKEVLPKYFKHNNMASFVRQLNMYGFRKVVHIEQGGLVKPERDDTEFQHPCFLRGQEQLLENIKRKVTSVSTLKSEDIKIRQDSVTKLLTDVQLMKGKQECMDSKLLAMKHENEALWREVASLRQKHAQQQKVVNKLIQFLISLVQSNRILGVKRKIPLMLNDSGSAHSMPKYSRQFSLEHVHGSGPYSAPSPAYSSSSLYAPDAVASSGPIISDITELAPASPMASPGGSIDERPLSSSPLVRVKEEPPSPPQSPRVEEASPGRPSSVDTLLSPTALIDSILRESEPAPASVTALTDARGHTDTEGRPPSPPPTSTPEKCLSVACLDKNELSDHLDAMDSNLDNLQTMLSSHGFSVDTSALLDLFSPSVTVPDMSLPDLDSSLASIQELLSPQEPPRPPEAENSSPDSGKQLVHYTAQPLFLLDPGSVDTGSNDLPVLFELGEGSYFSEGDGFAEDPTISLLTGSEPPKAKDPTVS
Chain of ELF4 (Q99607 whole entry): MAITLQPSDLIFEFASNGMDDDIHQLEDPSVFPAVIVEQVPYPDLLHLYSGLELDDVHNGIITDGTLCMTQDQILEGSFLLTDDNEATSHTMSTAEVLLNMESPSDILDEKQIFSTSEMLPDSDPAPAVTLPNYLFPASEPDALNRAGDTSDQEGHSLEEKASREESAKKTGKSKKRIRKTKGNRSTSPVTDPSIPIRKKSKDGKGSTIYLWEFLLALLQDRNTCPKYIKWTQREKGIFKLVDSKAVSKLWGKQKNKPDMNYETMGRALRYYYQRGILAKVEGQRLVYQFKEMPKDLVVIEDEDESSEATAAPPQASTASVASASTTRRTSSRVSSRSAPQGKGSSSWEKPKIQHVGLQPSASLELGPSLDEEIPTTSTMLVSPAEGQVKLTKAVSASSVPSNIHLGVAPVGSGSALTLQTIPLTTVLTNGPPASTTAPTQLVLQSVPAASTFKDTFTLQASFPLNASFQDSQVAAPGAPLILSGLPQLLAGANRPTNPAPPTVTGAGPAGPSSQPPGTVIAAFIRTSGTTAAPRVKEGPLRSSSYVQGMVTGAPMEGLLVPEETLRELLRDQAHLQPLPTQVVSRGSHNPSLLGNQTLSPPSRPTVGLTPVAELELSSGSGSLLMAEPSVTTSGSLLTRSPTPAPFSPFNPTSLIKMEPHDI
Chain of ETV1 (P50549 whole entry): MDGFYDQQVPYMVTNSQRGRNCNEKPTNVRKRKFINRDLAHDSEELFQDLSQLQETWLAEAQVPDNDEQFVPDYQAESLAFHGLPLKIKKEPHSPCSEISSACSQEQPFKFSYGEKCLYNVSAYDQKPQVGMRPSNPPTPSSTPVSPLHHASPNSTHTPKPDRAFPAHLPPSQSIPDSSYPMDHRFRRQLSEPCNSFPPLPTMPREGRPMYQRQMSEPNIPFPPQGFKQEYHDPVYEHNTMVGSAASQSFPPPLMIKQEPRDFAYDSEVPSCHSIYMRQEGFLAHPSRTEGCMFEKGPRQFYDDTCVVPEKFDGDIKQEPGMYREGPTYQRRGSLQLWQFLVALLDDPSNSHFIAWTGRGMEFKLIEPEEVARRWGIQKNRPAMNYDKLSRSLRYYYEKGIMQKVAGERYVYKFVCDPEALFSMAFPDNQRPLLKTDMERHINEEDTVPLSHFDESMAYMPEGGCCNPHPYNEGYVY
Chain of CRX (O43186 whole entry): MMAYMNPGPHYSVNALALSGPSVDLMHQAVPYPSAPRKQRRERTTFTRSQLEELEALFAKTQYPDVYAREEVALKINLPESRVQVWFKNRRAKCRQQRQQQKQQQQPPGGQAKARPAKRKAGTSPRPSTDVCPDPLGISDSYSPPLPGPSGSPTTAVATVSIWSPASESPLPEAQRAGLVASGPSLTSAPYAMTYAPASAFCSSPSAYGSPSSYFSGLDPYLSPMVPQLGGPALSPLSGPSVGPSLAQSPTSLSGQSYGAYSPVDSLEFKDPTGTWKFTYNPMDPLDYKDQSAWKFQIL

## TCCAAG
FLI1
  binding signal: 1.16 fold enrichment (6-mer frequency, TF over GST control)
ELK1
  binding signal: 1.1 fold enrichment (6-mer frequency, TF over GST control)
GABPA
  binding signal: 1.16 fold enrichment (6-mer frequency, TF over GST control)
ERG
  binding signal: 1.02 fold enrichment (6-mer frequency, TF over GST control)
ELF1
  binding signal: 1.17 fold enrichment (6-mer frequency, TF over GST control)
EHF
  binding signal: 1.06 fold enrichment (6-mer frequency, TF over GST control)
SPI1
  binding signal: 1.03 fold enrichment (6-mer frequency, TF over GST control)
SPIB
  binding signal: 1.09 fold enrichment (6-mer frequency, TF over GST control)
ELK3
  binding signal: 1.08 fold enrichment (6-mer frequency, TF over GST control)
FEV
  binding signal: 1.03 fold enrichment (6-mer frequency, TF over GST control)
ETV5
  binding signal: 1.07 fold enrichment (6-mer frequency, TF over GST control)
HSF1
  binding signal: 1.23 fold enrichment (6-mer frequency, TF over GST control)
SPIC
  binding signal: 1.11 fold enrichment (6-mer frequency, TF over GST control)
ELF4
  binding signal: 1.07 fold enrichment (6-mer frequency, TF over GST control)
ELK4
  binding signal: 1.04 fold enrichment (6-mer frequency, TF over GST control)
ETV2
  binding signal: 1.19 fold enrichment (6-mer frequency, TF over GST control)
ELF3
  binding signal: 1.11 fold enrichment (6-mer frequency, TF over GST control)
CRX
  binding signal: 1.2 fold enrichment (6-mer frequency, TF over GST control)
ETV1
  binding signal: 1.13 fold enrichment (6-mer frequency, TF over GST control)
